Test results from PubChem BioAssay (NCATS).
Records with an inconclusive call do not appear. Where a call stands in place of a potency, no number is given. Active and inactive are the calls of the source. Unless noted, the call rests on the fitted dose curve; in most records, active means well fitted curve in the direction sought with a large enough effect; inconclusive means small, poorly fitted or top-dose-only effect, or another doubt; inactive means no such curve, though single readings can be large; an effect the other way counts as inactive or inconclusive.

Legend:
[1] = qHTS to identify inhibitors of the type 1 interferon - major histocompatibility complex class I in skeletal muscle: primary screen against the NCATS Pharmaceutical Collection (AID 1347407);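 further: luminescence of HiBiT knocked into endogenous HLA-B as interferon-induced MHC class I level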
Method in brief: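 Cells were seeded with 4 ng/ml IFN-beta, incubated 1 h, then dosed with compounds over eight 1:5 steps up to 46 uM final. After 24 h at 37 C, HiBiT lytic reagent was added and luminescence read after 10 min lysis in the dark.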

[2] = biological target: Protein phosphatase 1D (Homo sapiens) (UniProt O15297); assay: RapidFire Mass Spectrometry qHTS Assay for Modulators of WT P53-Induced Phosphatase 1 (WIP1) (AID 1347424);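 further: amount of dephosphorylated VEPPL-S-QETFS peptide product formed by WIP1; series mostly up to about 63 µM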
Method in brief: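 RapidFire mass spectrometry measured dephosphorylated peptide after 5 min room-temperature reaction of 2 uM VEPPL-pS-QETFS with 10 nM WIP1 (50 mM Tris-HCl pH 7.5, 30 mM MgCl2, 0.1 mM EGTA, BSA), following 1 hr compound preincubation; 1 uM isotope-labelled product standard.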

[3] = biological target: Protein phosphatase 1D (Homo sapiens) (UniProt O15297); assay: Rhodamine-PBP qHTS Assay for Modulators of WT P53-Induced Phosphatase 1 (WIP1) (AID 1347425)
Method in brief: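 5 nM WIP1 + 10 uM Rh-PBP, 50 mM Tris pH 7.5, 30 mM MgCl2, 1 mM TCEP, 0.1 mM EGTA, BSA; cpds pinned, 1 hr RT; + 10 uM phosphopeptide; fluorescence 1-min reads x 11 min; delta = f1 - f0.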

[4] = Primary qHTS for inhibitors of SARS-S pseudo-typed particle cell entry (AID 1479145; calls by dose curve; further: nearly all actives have a fitted effect of over 45% in size; further: potency means the concentration at half of the fitted maximal effect)
[5] = Primary qHTS for Huh7 cytotoxicity: counterscreen for inhibitors of MERS-S pseudotyped particle cell entry (AID 1479147; calls by dose curve; further: potency means the concentration at half of the fitted maximal effect)
[6] = Primary qHTS for Vero E6 cytotoxicity: counterscreen for inhibitors of SARS-S pseudo-typed particle cell entry (AID 1479150; calls by dose curve; further: potency means the concentration at half of the fitted maximal effect)
[7] = Primary qHTS for inhibitors of MERS-S pseudo-typed particle cell entry (AID 1479149; calls by dose curve; further: nearly all actives have a fitted effect of over 60% in size)

Sequence of Protein phosphatase 1D (Homo sapiens) (O15297 whole entry, looked up): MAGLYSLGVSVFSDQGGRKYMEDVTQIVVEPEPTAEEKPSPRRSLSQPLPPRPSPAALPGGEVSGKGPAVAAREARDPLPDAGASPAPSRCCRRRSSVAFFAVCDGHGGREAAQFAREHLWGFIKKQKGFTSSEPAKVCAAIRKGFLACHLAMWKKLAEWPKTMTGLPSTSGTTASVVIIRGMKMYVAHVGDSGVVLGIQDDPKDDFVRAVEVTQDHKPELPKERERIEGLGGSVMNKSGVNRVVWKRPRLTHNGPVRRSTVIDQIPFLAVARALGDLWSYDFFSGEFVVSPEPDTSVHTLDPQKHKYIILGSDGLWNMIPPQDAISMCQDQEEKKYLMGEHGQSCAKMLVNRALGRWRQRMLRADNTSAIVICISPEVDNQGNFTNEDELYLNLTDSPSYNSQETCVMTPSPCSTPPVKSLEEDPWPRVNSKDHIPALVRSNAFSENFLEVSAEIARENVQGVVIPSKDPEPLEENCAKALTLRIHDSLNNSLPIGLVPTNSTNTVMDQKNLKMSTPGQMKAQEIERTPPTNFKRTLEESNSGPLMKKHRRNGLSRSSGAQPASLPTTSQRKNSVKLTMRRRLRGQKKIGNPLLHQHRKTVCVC

| Compound | Potency [1] | Potency [2] | outcome [3] | Potency [4] | Potency [5] | Potency [6] | Potency [7] |
| --- | --- | --- | --- | --- | --- | --- | --- |
| C[C@]12CC[C@H]3[C@@H](CC=C4C[C@@H](O)CC[C@@]43C)[C@@H]1CC[C@@H]2O | inactive | inactive | inactive | – | – | – | – |
| Nc1ccc(N)cc1 | inactive | inactive | – | – | – | – | – |
| CCN(CC)C(C)C(=O)c1ccccc1 (stereo not drawn) | inactive | inactive | inactive | – | – | – | – |
| CCC1(c2ccccc2)CCC(=O)NC1=O (stereo not drawn) | inactive | inactive | inactive | – | – | – | – |
| CC(CC(C#N)(c1ccccc1)c1ccccc1)N(C)C (stereo not drawn) | inactive | inactive | inactive | – | – | – | – |
| CC(Cc1ccc2c(c1)OCO2)NO (stereo not drawn) | inactive | inactive | inactive | – | – | – | – |
| CCOC(=O)NC(O)C(Cl)(Cl)Cl (stereo not drawn) | inactive | inactive | inactive | – | – | – | – |
| CCCC(C)C1(CC)C(=O)N=C(S)NC1=O (stereo not drawn) | inactive | inactive | inactive | – | – | – | – |
| CCOC(=O)NC(C)(C)Cc1ccc(Cl)cc1 | inactive | inactive | inactive | – | – | – | – |
| CCCOC(=O)Cc1ccc(OCC(=O)N(CC)CC)c(OC)c1 | inactive | inactive | inactive | – | – | – | – |
| NC1(c2ccccc2)CCCCC1 | inactive | inactive | inactive | – | – | – | – |
| CC(C)=CCN1CC[C@@]2(C)c3cc(O)ccc3C[C@@H]1[C@@H]2C | inactive | inactive | inactive | – | – | – | – |
| C[C@H](CN1CCOCC1)C(C(=O)N1CCCC1)(c1ccccc1)c1ccccc1 | inactive | inactive | inactive | – | – | – | – |
| COc1cc(C[C@@H](C)N)c(OC)cc1Br | inactive | inactive | inactive | – | – | – | – |
| COCC(=O)N(c1c(C)cccc1C)C(C)C(=O)OC (stereo not drawn) | inactive | inactive | inactive | – | – | – | – |
| CCC(OC(C)=O)C(CC(C)NC)(c1ccccc1)c1ccccc1 (stereo not drawn) | inactive | inactive | inactive | – | – | – | – |
| CCOC(C(=O)OCCN(C)C)(c1ccccc1)c1ccccc1 | inactive | inactive | inactive | – | – | – | – |
| CN1C(=O)CN=C(c2ccccc2)c2cc([N+](=O)[O-])ccc21 | inactive | inactive | inactive | – | – | – | – |
| CC(C)NCC(O)c1ccc(N)c(C#N)c1 (stereo not drawn) | inactive | inactive | inactive | – | – | – | – |
| ClCCCN1CCN(c2cccc(Cl)c2)CC1 | inactive | inactive | inactive | – | – | – | – |
| C[C@]12CC[C@H]3[C@@H](CCC4=CC(=O)CC[C@@]43C)[C@@H]1CC[C@@H]2C(=O)O | inactive | inactive | inactive | – | – | – | – |
| CNC(C)Cc1ccc2c(c1)OCO2 (stereo not drawn) | inactive | inactive | inactive | – | – | – | – |
| CCC1(CC)C(=O)NC(=O)NC1=O | inactive | inactive | inactive | – | – | – | – |
| CC[C@H](O)C(C[C@H](C)N(C)C)(c1ccccc1)c1ccccc1 | inactive | inactive | inactive | – | – | – | – |
| O=C(CBr)Nc1ccc(Cl)cc1C(=O)c1ccccc1F | inactive | inactive | inactive | – | – | – | – |
| c1cc2c(c(N3CCNCC3)c1)OCCO2 | inactive | inactive | inactive | – | – | – | – |
| CC(C)=C[C@@H]1[C@@H](C(=O)OCc2coc(Cc3ccccc3)c2)C1(C)C | inactive | inactive | inactive | – | – | – | – |

| Compound | Potency [1] | Potency [2] | outcome [3] | Potency [4] | Potency [5] | Potency [6] | Potency [7] |
| --- | --- | --- | --- | --- | --- | --- | --- |
| CC1Sc2c(C(=O)O)c(=O)c3cc(F)c(N4CCNCC4)cc3n21 (stereo not drawn) | inactive | inactive | inactive | – | – | – | – |
| CN1[C@@H]2CC[C@H]1CC(OC(=O)c1cc(Cl)cc(Cl)c1)C2 (stereo partly drawn) | inactive | inactive | inactive | – | – | – | – |
| COc1ccc2[nH]cc(CCN(C(C)C)C(C)C)c2c1 | inactive | inactive | inactive | – | – | – | – |
| Sc1ccccc1Cl | inactive | inactive | inactive | – | – | – | – |
| CCN(CC)CCOC(=O)C(C)(c1ccccc1)c1ccccc1 | inactive | inactive | inactive | – | – | – | – |
| CCN1CCCC1CNC(=O)C(O)(c1ccccc1)c1ccccc1 (stereo not drawn) | inactive | inactive | inactive | – | – | – | – |
| CC(=O)OC1(c2ccccc2)CCN(CCc2ccccc2)CC1 | inactive | inactive | inactive | – | – | – | – |
| COc1cc(CC(C)N)c(OC)cc1Br (stereo not drawn) | inactive | inactive | inactive | – | – | – | – |
| CCc1ccc(C2CCNCC2)cc1 | inactive | inactive | inactive | – | – | – | – |
| CN1C[C@@H](NS(=O)(=O)N(C)C)C[C@@H]2c3cccc4c3c(cn4C)C[C@H]21 | inactive | inactive | inactive | – | – | – | – |
| Cc1ncc2n1-c1ccc(Cl)cc1C(c1ccccc1F)=NC2 | inactive | inactive | inactive | – | – | – | – |
| Cc1nc2ccccc2c(=O)n1-c1ccccc1Cl | inactive | inactive | inactive | – | – | – | – |
| OC(c1ccccc1)(c1ccccc1)C1CCNCC1 | inactive | inactive | inactive | – | – | – | – |
| CCC(=O)OC1(c2ccccc2)CCN(C)CC1 | inactive | inactive | inactive | – | – | – | – |
| ClCc1cccc(Cl)c1 | inactive | inactive | inactive | – | – | – | – |
| O=C(CCl)c1ccc(Cl)cc1Cl | inactive | inactive | inactive | – | – | – | – |
| N#Cc1nn(-c2c(Cl)cc(C(F)(F)F)cc2Cl)c(N)c1S(=O)C(F)(F)F (stereo not drawn) | inactive | inactive | inactive | inactive | inactive | inactive | – |
| O=C(O)Cc1ccccc1 | inactive | inactive | inactive | inactive | inactive | inactive | inactive |
| O=C(CCCCl)c1ccc(F)cc1 | inactive | inactive | inactive | – | – | – | – |
| Cc1cccc(Cc2cnc[nH]2)c1C | inactive | inactive | inactive | inactive | inactive | inactive | inactive |
| CC(CC(C(N)=O)(c1ccccc1)c1ccccc1)N(C)C (stereo not drawn) | inactive | inactive | inactive | inactive | inactive | inactive | inactive |
| Cc1nnc2n1-c1sc(CCC(=O)N3CCOCC3)cc1C(c1ccccc1Cl)=NC2 | inactive | inactive | inactive | inactive | inactive | inactive | inactive |
| COc1cc(N)c(Cl)cc1C(=O)NC1CN2CCC1CC2 (stereo not drawn) | inactive | inactive | inactive | – | – | – | – |
| O=c1n(Cl)c(=O)n(Cl)c(=O)n1Cl | inactive | inactive | inactive | inactive | inactive | inactive | – |
| CN(C)C(=S)SSC(=S)N(C)C | inactive | inactive | inactive | 708 nM (active) | 891 nM (active) | 891 nM (active) | inactive |
| CCC1(c2cccc(O)c2)CCCCN(C)C1 (stereo not drawn) | inactive | inactive | inactive | inactive | inactive | inactive | inactive |
| CCOC(=O)C1(c2ccccc2)CCN(CCc2ccc(N)cc2)CC1 | inactive | inactive | inactive | inactive | inactive | inactive | inactive |

| Compound | Potency [1] | Potency [2] | outcome [3] | Potency [4] | Potency [5] | Potency [6] | Potency [7] |
| --- | --- | --- | --- | --- | --- | --- | --- |
| CC(C)[N+](C)(CCC(C(N)=O)(c1ccccc1)c1ccccc1)C(C)C | inactive | inactive | inactive | inactive | inactive | inactive | inactive |
| COc1ccc(CN2CCNCC2)c(OC)c1OC | inactive | inactive | inactive | inactive | inactive | inactive | inactive |
| C[N+]1(C)[C@@H]2CC[C@H]1CC(OC(=O)C(CO)c1ccccc1)C2 (stereo partly drawn) | inactive | inactive | inactive | inactive | inactive | inactive | inactive |
| COP(=O)(OC)OC=C(Cl)Cl | inactive | inactive | inactive | inactive | inactive | inactive | inactive |
| COP(=O)(OC)C(O)C(Cl)(Cl)Cl (stereo not drawn) | inactive | inactive | inactive | inactive | inactive | inactive | inactive |
| NC(=O)OCCCc1ccccc1 | inactive | inactive | inactive | inactive | inactive | inactive | inactive |
| CC1=C2[C@H]3OC(=O)[C@@H](C)[C@@H]3CC[C@@]2(C)C=CC1=O | inactive | inactive | inactive | inactive | inactive | inactive | inactive |
| COP(=S)(OC)Oc1ccc(Sc2ccc(OP(=S)(OC)OC)cc2)cc1 | inactive | inactive | inactive | – | – | – | – |
| C=CCN1CC[C@]23CCCC[C@H]2[C@H]1Cc1ccc(O)cc13 | inactive | inactive | inactive | inactive | inactive | inactive | – |
| CCN(CC)Cc1nccn1-c1ccc([N+](=O)[O-])cc1C(=O)c1ccccc1Cl | inactive | inactive | inactive | – | inactive | inactive | inactive |
| Cc1c(Cl)c(=O)oc2cc(OP(=O)(OCCCl)OCCCl)ccc12 | inactive | inactive | inactive | inactive | inactive | inactive | inactive |
| CC(Cc1ccccc1)NCc1ccccc1Cl (stereo not drawn) | inactive | inactive | inactive | inactive | inactive | inactive | inactive |
| O=c1[nH]c2cc(Cl)ccc2n1C1CCNCC1 | inactive | inactive | inactive | – | – | – | – |
| Cc1ccc(N=CN(C)C=Nc2ccc(C)cc2C)c(C)c1 | inactive | inactive | inactive | inactive | inactive | inactive | inactive |
| CC(C)(O)C(Cl)(Cl)Cl | inactive | inactive | inactive | inactive | inactive | inactive | inactive |
| CCCC[N+]1(C)[C@@H]2CC(OC(=O)[C@H](CO)c3ccccc3)C[C@H]1[C@@H]1O[C@@H]12 (stereo partly drawn) | inactive | inactive | inactive | inactive | inactive | inactive | inactive |
| CC(C)(C)OC(=O)c1ncn2c1[C@@H]1CCCN1C(=O)c1c(Br)cccc1-2 | inactive | inactive | inactive | – | – | – | – |
| CNC(C)Cc1ccccc1OC (stereo not drawn) | inactive | inactive | inactive | inactive | inactive | inactive | inactive |
| CCS(=O)(=O)C(C)(C)S(=O)(=O)CC | inactive | inactive | inactive | – | – | – | – |
| C[C@H]1C(=O)O[C@@H]2CCN3CC=C(COC(=O)[C@](C)(O)[C@]1(C)O)[C@H]23 | inactive | inactive | inactive | – | – | – | – |
| CCOC(=O)C(c1c(O)c2ccccc2oc1=O)c1c(O)c2ccccc2oc1=O | inactive | inactive | inactive | – | – | – | – |
| OC(O)C(Cl)(Cl)Cl | inactive | inactive | inactive | – | – | – | – |
| CCCCC1C(=O)NC(=O)N(C2CCCCC2)C1=O (stereo not drawn) | inactive | inactive | inactive | inactive | inactive | inactive | inactive |
| CCCCCCCCC(=O)NCc1ccc(O)c(OC)c1 | inactive | inactive | inactive | inactive | inactive | inactive | inactive |
| COP(=S)(OC)Oc1ccc(S(N)(=O)=O)cc1 | inactive | inactive | inactive | inactive | inactive | inactive | inactive |
| CN(C)CCc1c[nH]c2ccc(O)cc12 | inactive | inactive | inactive | – | – | – | – |
